Measured values published in paper PMC5700166.

Columns and labels:
Assay in all cases: protein-binding microarray (PBM); PBM: ~300 nM protein, 6 mM HEPES pH 7.8, 80 mM KCl, 0.5 mM EDTA, 0.5 mM EGTA, 6% glycerol, 35 ng/ul poly-dIdC, 1% milk, 1 h, room temperature; Ap Aiptasia and Nv Nematostella (sea anemones) / Co Capsaspora / Aq Amphimedon (sponge) / Dm Drosophila / Hu human; RHD is the Rel homology domain; high values mean tight binding
Conditions in all cases: dsDNA, one strand shown
GST-Ap-NF-kB RHD = target: T1, GST-Ap-NF-kB RHD (Exaiptasia pallida (Aiptasia), UniProt A0A913YAJ5 2-422)
T1 sequence: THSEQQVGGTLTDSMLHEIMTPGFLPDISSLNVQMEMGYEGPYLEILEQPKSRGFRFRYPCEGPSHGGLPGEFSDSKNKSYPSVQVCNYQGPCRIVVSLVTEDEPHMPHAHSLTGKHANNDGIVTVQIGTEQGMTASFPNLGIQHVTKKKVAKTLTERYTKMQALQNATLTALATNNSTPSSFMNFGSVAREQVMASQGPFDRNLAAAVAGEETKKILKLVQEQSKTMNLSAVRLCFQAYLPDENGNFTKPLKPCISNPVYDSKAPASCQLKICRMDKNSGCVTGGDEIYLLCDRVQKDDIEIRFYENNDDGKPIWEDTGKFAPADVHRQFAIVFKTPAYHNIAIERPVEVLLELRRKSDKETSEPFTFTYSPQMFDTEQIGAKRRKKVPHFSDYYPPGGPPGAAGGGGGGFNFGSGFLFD

[1] = target: T2, GST-Nv-NF-kB (Cys allele) (Nematostella vectensis, UniProt E5G601 2-411)
T2 sequence: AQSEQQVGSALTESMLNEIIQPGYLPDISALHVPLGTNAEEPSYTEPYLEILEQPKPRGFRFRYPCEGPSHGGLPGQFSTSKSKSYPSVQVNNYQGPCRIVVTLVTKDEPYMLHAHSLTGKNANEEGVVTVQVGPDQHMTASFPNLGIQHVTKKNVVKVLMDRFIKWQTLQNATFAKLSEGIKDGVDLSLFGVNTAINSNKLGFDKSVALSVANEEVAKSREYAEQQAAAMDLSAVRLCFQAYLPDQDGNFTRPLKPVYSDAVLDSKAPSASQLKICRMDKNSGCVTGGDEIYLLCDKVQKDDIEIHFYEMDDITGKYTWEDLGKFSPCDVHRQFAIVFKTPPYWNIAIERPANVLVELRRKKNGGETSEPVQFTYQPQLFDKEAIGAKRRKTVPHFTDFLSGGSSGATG

GST-Co-NF-kB = target: T3, GST-Co-NF-kB (Capsaspora owczarzaki, UniProt F1ARL5 200-546)
T3 sequence: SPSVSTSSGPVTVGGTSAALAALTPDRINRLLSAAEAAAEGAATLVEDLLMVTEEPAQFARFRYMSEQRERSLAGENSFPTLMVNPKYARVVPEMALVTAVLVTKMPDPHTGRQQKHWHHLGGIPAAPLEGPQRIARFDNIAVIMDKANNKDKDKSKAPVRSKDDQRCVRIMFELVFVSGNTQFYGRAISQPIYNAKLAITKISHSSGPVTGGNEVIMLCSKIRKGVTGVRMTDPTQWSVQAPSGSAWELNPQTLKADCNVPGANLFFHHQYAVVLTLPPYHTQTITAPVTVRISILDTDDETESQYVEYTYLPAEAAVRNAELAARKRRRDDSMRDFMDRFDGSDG

GST-Dm-Relish = target: T4, GST-Dm-Relish (Drosophila melanogaster, UniProt Q94527 99-473)
T4 sequence: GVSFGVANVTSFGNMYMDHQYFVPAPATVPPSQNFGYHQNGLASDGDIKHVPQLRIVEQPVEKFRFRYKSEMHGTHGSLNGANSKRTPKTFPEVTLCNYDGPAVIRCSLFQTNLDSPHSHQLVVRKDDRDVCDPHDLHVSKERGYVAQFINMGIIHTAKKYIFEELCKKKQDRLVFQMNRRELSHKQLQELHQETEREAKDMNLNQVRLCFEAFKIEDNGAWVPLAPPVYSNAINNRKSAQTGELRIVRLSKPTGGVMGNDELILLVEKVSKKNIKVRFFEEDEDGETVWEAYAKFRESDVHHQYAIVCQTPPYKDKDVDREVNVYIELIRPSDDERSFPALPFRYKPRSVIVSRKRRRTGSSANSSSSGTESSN

GST-Aq-NF-kB = target: T5, GST-Aq-NF-kB (Amphimedon queenslandica, UniProt A9Y5G7 2-389)
T5 sequence: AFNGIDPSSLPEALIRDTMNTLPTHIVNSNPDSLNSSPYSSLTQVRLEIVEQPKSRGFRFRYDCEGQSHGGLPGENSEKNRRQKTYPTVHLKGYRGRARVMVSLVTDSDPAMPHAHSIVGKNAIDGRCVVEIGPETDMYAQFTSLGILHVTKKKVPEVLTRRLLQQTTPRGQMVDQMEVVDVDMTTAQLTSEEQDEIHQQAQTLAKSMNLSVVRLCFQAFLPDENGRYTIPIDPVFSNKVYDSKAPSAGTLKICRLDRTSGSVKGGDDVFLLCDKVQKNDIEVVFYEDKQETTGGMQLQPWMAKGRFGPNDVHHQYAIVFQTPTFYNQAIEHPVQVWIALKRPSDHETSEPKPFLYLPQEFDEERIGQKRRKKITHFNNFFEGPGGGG

Sequence | binding signal (GST-Ap-NF-kB RHD) | binding signal [1] | binding signal (GST-Co-NF-kB) | binding signal (GST-Dm-Relish) | binding signal (GST-Aq-NF-kB)
CCGATTAACATCAGGAGTACCCCTGATGTTAATCGGGTCTTGATTCGCTTGACGCTGCTG | 3.01 z-score | 2.42 z-score | 2.96 z-score | 3.64 z-score | 4.07 z-score
CCGATTAACATCAGGGAAAGTAATGATGTTAATCGGGTCTTGATTCGCTTGACGCTGCTG | 3.01 z-score | 4.93 z-score | 3.38 z-score | 2.08 z-score | 4.25 z-score
CCGATTAACATCAATTTCCCGCCTGATGTTAATCGGGTCTTGATTCGCTTGACGCTGCTG | 2.79 z-score | 3.63 z-score | 3.64 z-score | 1.31 z-score | 2.64 z-score
CCGATTAACATCACTTTACCCCCTGATGTTAATCGGGTCTTGATTCGCTTGACGCTGCTG | 4.02 z-score | 2.61 z-score | 6.83 z-score | 2.27 z-score | 3.05 z-score
CCGATTAACATCAGATGTCCCCCTGATGTTAATCGGGTCTTGATTCGCTTGACGCTGCTG | 6.05 z-score | 5.16 z-score | 5.82 z-score | 2.8 z-score | 4.73 z-score
CCGATTAACATCACTGGGATTTCTGATGTTAATCGGGTCTTGATTCGCTTGACGCTGCTG | 2.53 z-score | 1.96 z-score | 1.15 z-score | 5.55 z-score | 2.37 z-score
CCGATTAACATCAGGATATTCCCTGATGTTAATCGGGTCTTGATTCGCTTGACGCTGCTG | 4.67 z-score | 5.16 z-score | 3.51 z-score | 3.37 z-score | 6.63 z-score
CCGATTAACATCAAGAATTCCCATGATGTTAATCGGGTCTTGATTCGCTTGACGCTGCTG | 4.1 z-score | 5.41 z-score | 3.48 z-score | 4.5 z-score | 4.33 z-score
CCGATTAACATCAGGGGATCCCATGATGTTAATCGGGTCTTGATTCGCTTGACGCTGCTG | 7.15 z-score | 5.1 z-score | 2.81 z-score | 10 z-score | 4.95 z-score
CCGATTAACATCAAAGAAGCCCCTGATGTTAATCGGGTCTTGATTCGCTTGACGCTGCTG | 4.38 z-score | 5.52 z-score | 1.52 z-score | 4.39 z-score | 5.13 z-score
CCGATTAACATCAAATATTCCCATGATGTTAATCGGGTCTTGATTCGCTTGACGCTGCTG | 4.02 z-score | 4.31 z-score | 3.51 z-score | 2.7 z-score | 3.63 z-score
CCGATTAACATCAGGGAAAATGATGATGTTAATCGGGTCTTGATTCGCTTGACGCTGCTG | 2.8 z-score | 4.26 z-score | 3.42 z-score | 1.15 z-score | 3.05 z-score
CCGATTAACATCAAAATCTTCCCTGATGTTAATCGGGTCTTGATTCGCTTGACGCTGCTG | 5.74 z-score | 5.94 z-score | 4.16 z-score | 1.48 z-score | 5.28 z-score
